# This is a sample that favours compounds with a hit; in the whole collection about 11% have one here.
# PNC inhibitor: inhibitors of perinucleolar compartment assembly; activity change (PNC), negative = inhibition, % at 10 µM; 3.1% of 140,000 active; PC3M PTB-GFP, PNC prevalence imaging, 16 h; active compounds read low;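 active means readout at or below -70, meaning at least 70% loss of cells showing the perinucleolar compartment, a nuclear body marking cancer cells; inconclusive means readout between -30 and a set limit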;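 further: plate controls were DMSO wells for no effect and camptothecin positive control wells for full effect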
#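 Compounds are pinned in duplicate onto adhered PC3M cells stably expressing GFP-tagged PTB and incubated 16 h at 37 C. Cells are then fixed, nuclei stained with Hoechst, and PNC-positive cells counted.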
# ALDH1A1 block: ALDH1A1 (human) enzyme inhibition; P00352; AID 1030; Potency, µM (highest dose often 75.3 µM), inactives show top-dose activity, negative = inhibition, actives largely listed as inhibitors; Purified ALDH1A1, NADH fluorescence, propionaldehyde substrate; 7.3% of 220,000 active;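 further: potency means the concentration at half of the fitted maximal effect; plate controls were no enzyme wells and a reference inhibitor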
# HPGD inh: HPGD (human) dehydrogenase inhibition | P15428 | purified HPGD, NADH fluorescence kinetic, PGE2 substrate | Potency, µM, inactives show at the highest dose activity change, negative = inhibition, actives largely listed as inhibitors | 4.3% of 150,000 active; further: potency means the concentration at half of the fitted maximal effect
# Target sequence (P15428 whole entry, looked up): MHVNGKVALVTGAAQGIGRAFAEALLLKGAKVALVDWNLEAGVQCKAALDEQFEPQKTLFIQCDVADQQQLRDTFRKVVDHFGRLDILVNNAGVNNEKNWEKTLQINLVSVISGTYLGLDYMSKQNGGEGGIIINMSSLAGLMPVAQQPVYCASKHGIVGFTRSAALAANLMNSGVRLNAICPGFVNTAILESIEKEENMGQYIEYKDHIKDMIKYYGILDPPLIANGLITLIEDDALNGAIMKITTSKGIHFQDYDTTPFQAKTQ
#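 20 nM HPGD preincubated 15 min at room temperature with compound in 50 mM Tris-HCl pH 8, 0.01% Tween 20. Started with 1 mM NAD+ and 30 uM prostaglandin E2; NADH fluorescence (360/450 nm) read 5 times over 30-s intervals, last minus first.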
# IMPase Li inh: cell-permeable IMPase inhibitors with lithium potentiation; CHO-M1 cells, IP1 TR-FRET (IP-One), carbachol + lithium; Potency, µM (highest dose often 59.4 µM), without a hit: top-dose activity, negative = IMPase inhibition, actives largely listed as inhibitors; 0.35% of 210,000 active; active means well fitted inhibition curve with a large enough effect; inconclusive means small, poorly fitted or top-dose-only effect; inactive means no such curve, though single readings can be large or run the other way;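 further: IP1 builds up when IMPase is blocked and the TR-FRET signal falls; potency means the concentration at half of the fitted maximal effect; plate controls were basal vehicle for no effect and high inhibitor control for full effect; nearly all actives have a fitted effect of over 50% in size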
#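 Lithium-sensitised IP1 accumulation assay; M1-expressing CHO cells treated 30 min at 37C with compound. Competitive antibody detection by time-resolved FRET followed a 10 min room-temperature lysis step.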
# IMPase inh: membrane-permeable compound that blocks inositol monophosphatase. 120,000 tested, under 10 active. P97697. inhibition (IP1 accumulation), % at 46.1 µM. CHO-M1 cells, IP1 accumulation, HTRF TR-FRET ratio; active means well fitted curve in the direction sought with a large enough effect in the signal ratio, not every such curve was filed as active; inconclusive means small, poorly fitted or top-dose-only effect, or a change in a side signal; inactive means no such curve, though single readings can be large or run the other way; the % refers to the signal ratio;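 further: cells stimulated with carbachol in lithium chloride buffer; plate controls were DMSO basal wells for no effect and reference inhibitor wells for full effect; higher means more IMPase inhibition seen as more IP1 and lower FRET ratio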
# Target sequence (P97697 whole entry, looked up): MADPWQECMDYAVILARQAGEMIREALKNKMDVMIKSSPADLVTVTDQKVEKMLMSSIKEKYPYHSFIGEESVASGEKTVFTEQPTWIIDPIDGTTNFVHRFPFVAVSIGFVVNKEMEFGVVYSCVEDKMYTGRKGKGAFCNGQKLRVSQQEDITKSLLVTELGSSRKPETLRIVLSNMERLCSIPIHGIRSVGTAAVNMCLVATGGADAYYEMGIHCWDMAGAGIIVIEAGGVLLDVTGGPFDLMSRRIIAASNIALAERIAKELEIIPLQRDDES
#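 In this qHTS, compounds (final up to 46 uM) act on CHO-M1 cells that are then activated through the M1 receptor with carbachol, in pH 7.4 buffer containing 50 mM LiCl, for 30 min. IP1 accumulation is quantified by the IP-One immunoassay.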
# Active calls of the source: *; ? = inconclusive; / = no result shown; ! = not confirmed by another sample; [ ] = another dose, or the depositor's remark. Unless noted, the call rests on the fitted dose curve; in most records, active means well fitted inhibition curve with a large enough effect (not every such curve was filed as active); inconclusive means small, poorly fitted or top-dose-only effect, or another doubt; inactive means no such curve, though single readings can be large or run the other way. Unless noted, on the % scale 0 is the no-effect control and ±100 the full control effect.
SMILES,PNC inhibitor,ALDH1A1 block,HPGD inh,IMPase Li inh,IMPase inh
CCOc1ccc(N2C(=O)NC(=O)/C(=C/c3cnc(SC)nc3)C2=O)cc1,/,?,/,0%,/
CN(C(=O)Oc1ccc([N+](=O)[O-])cc1)c1ccccc1,?,?,-5%,0%,/
CCN1CCN(Cc2cc(C(C)(C)C)c(O)c(C(C)(C)C)c2)CC1,-11,28µM*,3%,37%[38.3 µM],12
N#CC1(c2ccccc2)CCN(C2CC(=O)N(c3ccc4c(c3)OCO4)C2=O)CC1 (configuration not stated),/,8.9µM*,/,1%,/
CC(=O)O.CC(=O)O.[Cd],/,13µM*,-11%,7%,/
N[C@]1(C(=O)O)CC[C@@H](C(=O)O)C1 (racemic),/,3%,/,-26%,/
O=c1[nH]c(=S)n(C2CC2)c(O)c1/C=N/Nc1cccc2ccccc12,16,2.5µM*,/,/,-6
Cn1c(=O)c2c(nc(N/N=C/c3c(O)n(-c4ccccc4)c(=S)[nH]c3=O)n2C)n(C)c1=O,16,8.9µM*,-22%,25%,-3
O=c1[nH]c(=O)n(Cc2ccccc2)c(O)c1C=NCCN1CCNCC1,8,16µM*,22µM*,23%[38.3 µM],-5
NC(CCl)=N[C@H]1CN2CCC1CC2,/,?,-2%,-8%,/
CC(C)Oc1ccc(Cc2c(O)[nH]c(=O)[nH]c2=O)cc1,11,-10%,-5%,-8%[38.3 µM],2
C[C@H]1CN(C2CCC(C#N)(c3ccc(F)cc3)CC2)CC[C@@]1(C(=O)O)c1ccccc1 (some centres not stated),/,-8%[20.9 µM],2%,-2%,-3[20.6 µM]
CCOC(=O)CN1C(=O)C2(C(C#N)=C(N)Oc3ccccc32)C(C(=O)OC)=C1C (configuration not stated),?,7.9µM*,-3%,-10%[38.3 µM],5
O=C1NC(=O)N(Cc2cccs2)C(=O)/C1=C/c1ccc(N2CCOCC2)cc1,/,7.1µM*,/,0%,/
CC[C@@H]1[C@@H]2Cc3ccc(O)cc3[C@@]1(CC)CCN2C,/,6%[13.5 µM],-2%,1%,/
CSSC,/,3%,-5%,15%,/
CC1CC(C)C(=O)[C@H](C(O)CC2CC(=O)NC(=O)C2)C1 (some centres not stated),/,4%,-2%,29%,/
Brc1c(NC2=NCCN2)ccc2nccnc12,-10,16µM*!,22µM*!,0%,0
Cc1cc(OC(=O)CCCNC(=O)OC(C)(C)C)c2c3c(c(=O)oc2c1)CCC3,-10,?,-12%,16%[38.3 µM],4
S=c1[nH]nc(C2CC2)n1Cc1ccccc1,/,14µM*,/,31%,/
COC(=O)C1=Nc2ccccc2/C1=C\c1c(O)n(-c2cc(OC)ccc2OC)c(=O)[nH]c1=O,?,?,14µM*,1%,/
C[C@H](N)C(=O)N[C@@H](C)C(=O)N[C@@H](Cc1ccccc1)C(=O)CCl,/,-16%,/,2%,/
COc1ccccc1N1CCN(C2CCN(C(=O)c3cc(OC)c(OC)c(OC)c3)CC2)CC1,0,?,-15%,8%[38.3 µM],13
CC1CN=C(Nc2ccc(N(C)C)cc2)S1 (configuration not stated),1,3%,/,/,25
COP(=S)(OC)Oc1ccc([N+](=O)[O-])cc1,/,20µM*,-6%,6%,/
SMILES,PNC inhibitor,ALDH1A1 block,HPGD inh,IMPase Li inh,IMPase inh
C/C=C1/C[N@@+]2(C)CC[C@]34C(=C(C=O)[C@H]1C[C@H]32)Nc1ccccc14,/,?,/,-6%,/
CO[C@H]1[C@H](O)[C@H](O[C@@H]2[C@H](Oc3cccc4c(O)c5c(=O)oc6ccc(C)c7c(=O)oc(c34)c5c67)O[C@@H](C)[C@H](O)[C@H]2O)O[C@@H](C)[C@@H]1O,/,-12%[13.5 µM],-2%,3%,/
C[C@@H]1Cc2cc3c(cc2C(c2ccc(N)cc2)=NN1)OCO3,/,/,/,/,0
Clc1ccc2c(c1)C(c1ccccc1Cl)=NCc1nnc(N3CCN(CCOc4ccccc4)CC3)n1-2,22,10µM*,-3%,14%,/
CCCCC/C=C\C/C=C\C/C=C\CCCCC(=O)NCCc1ccc(O)c(O)c1,/,-5%,-3%,13%,/
CN1C(=O)N(C)C(=O)C2(Cc3ccccc3N3CCOCC32)C1=O (configuration not stated),-29,20µM*,-12%,14%[38.3 µM],7
O=C(O)CCn1cc(C=C2C(=O)NC(=O)NC2=O)c(-c2ccc(Br)cc2)n1,-8,-4%,28µM*,-12%,/
Cn1cc2c([N+](=O)[O-])cc([N+](=O)[O-])cc2n1,/,?,/,-6%,/
CCCCn1c(=O)c(C=Nc2cc([N+](=O)[O-])ccc2OC)c(O)n(CCCCl)c1=O,?,11µM*,-18%,9%,/
CC1CN=C(Nc2ccccc2)S1 (configuration not stated),-8,-9%,8.9µM*,-12%,6
CCCCOC(=O)COc1cc(C)cc2oc(=O)c3c(c12)CCC3,-8,10µM*,-22%,-13%[38.3 µM],3
COc1cc(CC2C(=O)N(C)C(=O)N(C)C2=O)ccc1OCc1ccccc1,?,?,-11%,-11%[38.3 µM],7
CN1C(=O)CCS(=O)(=O)[C@@H]1c1ccc(Cl)cc1,/,1%[20.9 µM],-10%,2%,3[20.6 µM]
O=C1CN=C(c2ccccc2)c2cc([N+](=O)[O-])ccc2N1,/,1%,25µM*,8%,/
O=C(Cc1ccccc1)N1CCN(Cc2c[nH]c3ccccc23)CC1,-23,25µM*,-9%,2%[38.3 µM],5
CN(C)C(=S)SSC(=S)N(C)C,/,0.079µM*,0.71µM*,27%,/
CCN1C[C@]2(C)CC[C@H](O)[C@@]34[C@@H]5C[C@@H]6[C@@H](OC)C[C@@](O)(C5[C@H]6O)[C@@H](C[C@@H]23)[C@@H]14,/,9%,-9%,4%,/
NC(N)=Nc1ccc2[nH]c3c(c2c1)C[C@]1(O)[C@@H]2Cc4ccc(O)c5c4[C@]1(CCN2CC1CC1)[C@H]3O5,/,/,/,/,20
CN1CCN(c2ccc(N)cc2)CC1,25,32µM*,-13%,50%[38.3 µM],18
C=CCN1C(=O)NC(=O)/C(=C/c2ccc(N(C)C)c(Br)c2)C1=O,/,13µM*,/,7%,/
CCN(CCCl)Cc1ccccc1Br,/,-5%,5%,34%,6
Cc1cc(/C=C2\C(=O)NC(=S)N(C)C2=O)c(C)n1C1CCCCC1,?,-8%,-1%,21%,-2
COc1cc2c(cc1OC)[C@]13CC[N@+]4(C)CC5=CCO[C@H]6CC(=O)N2[C@@H]1C6[C@@H]5C[C@]34O (some centres not stated),/,16%[13.5 µM],-1%,2%,/
CCCCCc1nc2ccccc2c(=O)n1-c1ccc(C)cc1,/,/,/,/,6
CC(C)CC(=O)C[C@H](O)C(Cl)(Cl)Cl,/,8%[13.5 µM],-12%,7%,/
COc1cccc(CN2CCCCC2c2cccnc2)c1 (configuration not stated),-83*,32µM*,-16%,-1%[38.3 µM],3

# Assay outcomes as filed in PubChem.
